About 7,900 targets were measured; listed, in parts, are those with a hit and a random draw of the rest. About 0.6% of all pairs of compound and target were hits.
Assays:
Assay in all cases: log2 fold change, soluble protein after heating vs DMSO (PISA); higher = thermal stabilisation; K562 cells, 10 uM, 30 min; active = over 0.2 and 3.5 SD of the protein, either way, in both replicates (recomputed)
saracatinib = compound: CN1CCN(CCOc2cc(OC3CCOCC3)c3c(Nc4c(Cl)ccc5c4OCO5)ncnc3c2)CC1 [saracatinib]
Method in brief: (§1)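 Aliquots of K562 cells (2×10^6 cells/mL) treated with 10 μM compound for 30 min were heated for 3 min over 48°C-58°C. After pooling and extraction in PBS with 0.5% NP-40 at 4°C, soluble protein from a 21,000xg, 90 min spin was quantified by TMTpro 16plex LC-MS/MS with channel sums equalised. Thermal stability is expressed against control samples, from duplicates, as a log2 fold change.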

sotrastaurin = compound: CN1CCN(c2nc(C3=C(c4c[nH]c5ccccc45)C(=O)NC3=O)c3ccccc3n2)CC1 [sotrastaurin]
Method in brief: as §1

alvocidib = compound: CN1CC[C@H](c2c(O)cc(O)c3c(=O)cc(-c4ccccc4Cl)oc23)[C@H](O)C1 [alvocidib]
Method in brief: as §1

Tubastatin A = compound: CN1CCc2c(c3ccccc3n2Cc2ccc(C(=O)NO)cc2)C1 [Tubastatin A]
Method in brief: as §1

[1] = compound: CNC(=O)C1=CC=CC=C1NC2=NC(=NC=C2Cl)NC3=C(C=C(C=C3)N4CCOCC4)OC
Method in brief: as §1

defactinib = compound: CNC(=O)c1ccc(Nc2ncc(C(F)(F)F)c(NCc3nccnc3N(C)S(C)(=O)=O)n2)cc1 [defactinib]
Method in brief: as §1

rucaparib = compound: CNCc1ccc(-c2[nH]c3cc(F)cc4c3c2CCNC4=O)cc1 [rucaparib]
Method in brief: as §1

[2] = compound: CNc1nc(-c2ccc3c(N)n[nH]c3c2)cc(N2C[C@@H](C(=O)NC3CCCCC3)CC[C@H]2C)n1
Method in brief: as §1

encorafenib = compound: COC(=O)N[C@@H](C)CNc1nccc(-c2cn(C(C)C)nc2-c2cc(Cl)cc(NS(C)(=O)=O)c2F)n1 [encorafenib]
Method in brief: as §1

[3] = compound: COC(=O)[C@H](CCSC)NC(=O)C1=C(C=C(C=C1)NC[C@H](CS)N)C2=CC=CC=C2
Method in brief: as §1

[4] = compound: COC1=CC=C(C=C1)CN2C=CC3=C2C=C(C=C3)C(=O)NO
Method in brief: as §1

filanesib = compound: CON(C)C(=O)N1N=C(c2cc(F)ccc2F)S[C@@]1(CCCN)c1ccccc1 [filanesib]
Method in brief: as §1

zotarolimus = compound: CO[C@H]1C[C@@H]2CC[C@@H](C)[C@@](O)(O2)C(=O)C(=O)N2CCCC[C@H]2C(=O)O[C@H]([C@H](C)C[C@@H]2CC[C@H](n3cnnn3)[C@H](OC)C2)CC(=O)[C@H](C)/C=C(\C)[C@@H](O)[C@@H](OC)C(=O)[C@H](C)C[C@H](C)/C=C/C=C/C=C/1C [zotarolimus]
Method in brief: as §1

idasanutlin = compound: COc1cc(C(=O)O)ccc1NC(=O)[C@@H]1N[C@@H](CC(C)(C)C)[C@](C#N)(c2ccc(Cl)cc2F)[C@H]1c1cccc(Cl)c1F [idasanutlin]
Method in brief: as §1

alisertib = compound: COc1cc(Nc2ncc3c(n2)-c2ccc(Cl)cc2C(c2c(F)cccc2OC)=NC3)ccc1C(=O)O [alisertib]
Method in brief: as §1

[5] = compound: COc1cc2nc(-c3cc(F)ccc3O)nc(N[C@@H]3CNC[C@H]3C(C)(C)O)c2cc1OC
Method in brief: as §1

gefitinib = compound: COc1cc2ncnc(Nc3ccc(F)c(Cl)c3)c2cc1OCCCN1CCOCC1 [gefitinib]
Method in brief: as §1

[6] = compound: COc1cccc2cc(-c3nc([C@H]4CC[C@H](C(=O)O)CC4)n4ncnc(N)c34)[nH]c12
Method in brief: as §1

lapatinib = compound: CS(=O)(=O)CCNCc1ccc(-c2ccc3ncnc(Nc4ccc(OCc5cccc(F)c5)c(Cl)c4)c3c2)o1 [lapatinib]
Method in brief: as §1

pictilisib = compound: CS(=O)(=O)N1CCN(Cc2cc3nc(-c4cccc5[nH]ncc45)nc(N4CCOCC4)c3s2)CC1 [pictilisib]
Method in brief: as §1

Measured: log2 fold change

TJP2 isoform 7 (UniProt Q9UDY2)
Chain of UniProt Q9UDY2 (Q9UDY2 whole entry, looked up): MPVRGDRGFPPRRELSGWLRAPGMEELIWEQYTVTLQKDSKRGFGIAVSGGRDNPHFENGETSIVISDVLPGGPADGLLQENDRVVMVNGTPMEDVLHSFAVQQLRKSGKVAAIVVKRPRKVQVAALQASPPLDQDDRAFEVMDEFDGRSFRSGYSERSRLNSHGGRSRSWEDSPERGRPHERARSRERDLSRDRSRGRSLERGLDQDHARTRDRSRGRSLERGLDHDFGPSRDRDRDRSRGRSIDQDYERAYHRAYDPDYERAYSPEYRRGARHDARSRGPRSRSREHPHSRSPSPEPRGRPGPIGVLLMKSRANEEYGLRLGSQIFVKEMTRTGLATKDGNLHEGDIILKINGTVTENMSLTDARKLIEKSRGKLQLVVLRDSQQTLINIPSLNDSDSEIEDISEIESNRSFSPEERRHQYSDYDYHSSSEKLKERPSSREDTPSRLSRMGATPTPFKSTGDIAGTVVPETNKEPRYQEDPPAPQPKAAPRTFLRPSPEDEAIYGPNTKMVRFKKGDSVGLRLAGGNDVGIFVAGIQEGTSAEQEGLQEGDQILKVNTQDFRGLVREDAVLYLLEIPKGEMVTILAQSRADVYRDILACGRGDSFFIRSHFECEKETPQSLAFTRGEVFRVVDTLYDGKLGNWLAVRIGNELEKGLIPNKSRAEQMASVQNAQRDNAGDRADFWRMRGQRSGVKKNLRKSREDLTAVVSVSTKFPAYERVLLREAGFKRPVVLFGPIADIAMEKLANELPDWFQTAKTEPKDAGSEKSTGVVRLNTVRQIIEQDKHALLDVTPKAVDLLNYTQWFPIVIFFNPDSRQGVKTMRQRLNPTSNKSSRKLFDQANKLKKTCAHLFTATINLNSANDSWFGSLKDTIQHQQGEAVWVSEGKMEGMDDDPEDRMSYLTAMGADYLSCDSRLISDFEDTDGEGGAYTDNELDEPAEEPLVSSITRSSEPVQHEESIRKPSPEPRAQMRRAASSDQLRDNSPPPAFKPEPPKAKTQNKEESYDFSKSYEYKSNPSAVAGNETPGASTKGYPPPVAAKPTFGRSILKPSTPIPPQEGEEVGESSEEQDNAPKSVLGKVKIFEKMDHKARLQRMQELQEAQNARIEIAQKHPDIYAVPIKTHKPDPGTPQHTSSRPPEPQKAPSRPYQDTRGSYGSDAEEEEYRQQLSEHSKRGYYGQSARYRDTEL
inactive: saracatinib -0.074 | sotrastaurin -0.151 | alvocidib -0.067 | Tubastatin A 0.047 | [1] -0.06 | defactinib -0.211 | rucaparib 0.051 | [2] 0.054 | encorafenib 0.066 | [3] -0.097 | [4] 0.019 | filanesib 0.093 | zotarolimus 0.068 | idasanutlin -0.017 | alisertib -0.151 | [5] -0.091 | gefitinib 0.042 | [6] 0.012 | lapatinib 0.008 | pictilisib 0.067

SNW1 (UniProt Q13573)
Chain of UniProt Q13573 (Q13573 whole entry, looked up): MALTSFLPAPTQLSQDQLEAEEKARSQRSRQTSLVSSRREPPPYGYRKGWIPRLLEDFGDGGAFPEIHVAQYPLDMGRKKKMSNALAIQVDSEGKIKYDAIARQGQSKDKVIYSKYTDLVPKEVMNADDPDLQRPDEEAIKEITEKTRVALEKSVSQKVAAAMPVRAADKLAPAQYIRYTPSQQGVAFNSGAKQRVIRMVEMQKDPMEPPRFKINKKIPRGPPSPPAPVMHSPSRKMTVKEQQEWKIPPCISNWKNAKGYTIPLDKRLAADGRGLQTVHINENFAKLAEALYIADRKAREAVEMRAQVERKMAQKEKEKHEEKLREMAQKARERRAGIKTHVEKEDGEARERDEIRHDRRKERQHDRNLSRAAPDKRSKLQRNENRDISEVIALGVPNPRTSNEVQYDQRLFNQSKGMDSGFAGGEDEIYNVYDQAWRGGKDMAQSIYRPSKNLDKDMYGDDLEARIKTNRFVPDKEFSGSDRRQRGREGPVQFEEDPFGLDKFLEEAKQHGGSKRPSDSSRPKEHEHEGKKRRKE
inactive: saracatinib 0.01 | sotrastaurin 0.003 | alvocidib 0.128 | Tubastatin A -0.033 | [1] 0.038 | defactinib 0.131 | rucaparib 0.042 | [2] -0.082 | encorafenib -0.005 | [3] -0.005 | [4] 0.014 | filanesib 0.039 | zotarolimus -0.068 | idasanutlin 0.034 | alisertib -0.08 | [5] 0.073 | gefitinib -0.068 | [6] 0 | lapatinib 0.011 | pictilisib -0.035

TJP1 (UniProt Q07157)
Chain of UniProt Q07157 (Q07157 whole entry, looked up): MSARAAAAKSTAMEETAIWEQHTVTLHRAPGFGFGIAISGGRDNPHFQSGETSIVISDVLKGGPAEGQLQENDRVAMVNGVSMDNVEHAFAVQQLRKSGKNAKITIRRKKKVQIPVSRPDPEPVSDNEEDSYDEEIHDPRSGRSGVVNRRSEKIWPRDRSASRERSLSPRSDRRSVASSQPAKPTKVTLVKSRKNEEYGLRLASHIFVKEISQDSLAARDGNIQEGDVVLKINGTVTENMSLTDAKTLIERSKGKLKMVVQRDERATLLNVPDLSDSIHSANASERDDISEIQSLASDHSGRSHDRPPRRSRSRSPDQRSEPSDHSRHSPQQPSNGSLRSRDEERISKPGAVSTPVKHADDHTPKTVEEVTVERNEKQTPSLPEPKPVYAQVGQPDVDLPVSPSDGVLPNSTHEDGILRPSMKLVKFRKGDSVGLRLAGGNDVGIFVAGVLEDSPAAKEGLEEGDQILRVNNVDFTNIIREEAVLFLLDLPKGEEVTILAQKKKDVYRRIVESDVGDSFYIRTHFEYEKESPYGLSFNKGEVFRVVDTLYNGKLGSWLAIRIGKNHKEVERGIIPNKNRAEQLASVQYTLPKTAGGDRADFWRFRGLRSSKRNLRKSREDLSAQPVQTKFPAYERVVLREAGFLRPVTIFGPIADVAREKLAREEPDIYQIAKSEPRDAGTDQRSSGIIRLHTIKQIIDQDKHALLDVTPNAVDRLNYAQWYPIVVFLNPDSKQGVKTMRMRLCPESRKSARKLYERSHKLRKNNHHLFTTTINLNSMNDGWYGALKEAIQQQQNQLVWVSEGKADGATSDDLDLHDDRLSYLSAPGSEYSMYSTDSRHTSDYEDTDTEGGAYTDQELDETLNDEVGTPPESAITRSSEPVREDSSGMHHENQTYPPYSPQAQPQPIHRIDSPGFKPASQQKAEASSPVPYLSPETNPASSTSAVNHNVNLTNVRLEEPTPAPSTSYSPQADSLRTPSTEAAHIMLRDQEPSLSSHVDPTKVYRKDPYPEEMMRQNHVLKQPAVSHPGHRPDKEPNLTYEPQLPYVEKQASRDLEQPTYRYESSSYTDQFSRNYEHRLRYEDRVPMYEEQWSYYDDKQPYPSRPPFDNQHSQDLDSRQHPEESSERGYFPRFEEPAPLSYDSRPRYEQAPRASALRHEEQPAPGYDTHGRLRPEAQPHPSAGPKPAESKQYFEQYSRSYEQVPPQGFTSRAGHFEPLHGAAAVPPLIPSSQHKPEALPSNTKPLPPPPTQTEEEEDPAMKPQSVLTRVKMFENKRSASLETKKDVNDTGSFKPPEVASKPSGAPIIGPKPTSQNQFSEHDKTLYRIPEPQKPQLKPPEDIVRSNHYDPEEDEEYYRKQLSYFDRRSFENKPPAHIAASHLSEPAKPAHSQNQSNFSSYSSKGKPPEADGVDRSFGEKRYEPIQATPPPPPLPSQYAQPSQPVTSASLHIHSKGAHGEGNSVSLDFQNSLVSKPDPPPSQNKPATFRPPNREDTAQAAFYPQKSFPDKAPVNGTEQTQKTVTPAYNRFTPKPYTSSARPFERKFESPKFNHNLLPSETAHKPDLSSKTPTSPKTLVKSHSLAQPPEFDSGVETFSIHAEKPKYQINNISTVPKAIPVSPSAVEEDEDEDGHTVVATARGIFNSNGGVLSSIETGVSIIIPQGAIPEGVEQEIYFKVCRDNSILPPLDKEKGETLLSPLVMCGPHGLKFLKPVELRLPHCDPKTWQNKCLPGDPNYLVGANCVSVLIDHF
inactive: saracatinib -0.049 | sotrastaurin -0.064 | alvocidib -0.114 | Tubastatin A 0.045 | [1] -0.099 | defactinib -0.16 | rucaparib 0.018 | [2] 0.003 | encorafenib 0.029 | [3] -0.056 | [4] 0.02 | filanesib 0.035 | zotarolimus 0.03 | idasanutlin 0.001 | alisertib -0.059 | [5] 0.005 | gefitinib 0.038 | [6] 0.055 | lapatinib -0.006 | pictilisib 0.017

SPPL2B (UniProt Q8TCT7)
Chain of UniProt Q8TCT7 (Q8TCT7 whole entry, looked up): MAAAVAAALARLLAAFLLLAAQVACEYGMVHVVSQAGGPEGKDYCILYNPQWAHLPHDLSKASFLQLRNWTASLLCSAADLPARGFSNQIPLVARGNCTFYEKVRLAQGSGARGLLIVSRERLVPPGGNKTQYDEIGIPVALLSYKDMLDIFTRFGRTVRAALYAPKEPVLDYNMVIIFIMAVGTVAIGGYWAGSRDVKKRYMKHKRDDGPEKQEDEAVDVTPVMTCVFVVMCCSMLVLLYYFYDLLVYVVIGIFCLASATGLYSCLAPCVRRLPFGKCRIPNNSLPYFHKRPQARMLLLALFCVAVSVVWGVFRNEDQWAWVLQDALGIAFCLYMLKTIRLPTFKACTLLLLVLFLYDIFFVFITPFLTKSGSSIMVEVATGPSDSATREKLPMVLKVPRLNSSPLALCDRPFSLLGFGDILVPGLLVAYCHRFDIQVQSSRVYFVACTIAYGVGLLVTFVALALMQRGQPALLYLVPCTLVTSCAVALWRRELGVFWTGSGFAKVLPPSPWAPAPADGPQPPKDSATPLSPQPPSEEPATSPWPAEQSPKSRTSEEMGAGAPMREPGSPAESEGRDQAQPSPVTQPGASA
inactive: saracatinib -0.009 | sotrastaurin 0.074 | alvocidib -0.02 | Tubastatin A -0.031 | [1] 0.026 | defactinib -0.014 | rucaparib -0.036 | [2] -0.06 | encorafenib 0.029 | [3] 0.069 | [4] 0.025 | filanesib -0.223 | zotarolimus -0.016 | idasanutlin -0.01 | alisertib -0.113 | [5] -0.05 | gefitinib -0.061 | [6] 0.084 | lapatinib -0.002
active: pictilisib 0.292

SRSF3 (UniProt P84103)
Chain of UniProt P84103 (P84103 whole entry, looked up): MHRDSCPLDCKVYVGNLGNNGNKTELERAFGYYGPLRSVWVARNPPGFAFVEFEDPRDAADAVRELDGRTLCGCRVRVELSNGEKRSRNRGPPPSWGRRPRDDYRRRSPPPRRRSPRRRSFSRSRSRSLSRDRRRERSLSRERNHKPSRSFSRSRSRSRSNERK
inactive: saracatinib 0.019 | sotrastaurin 0.079 | alvocidib 0.265 | Tubastatin A -0.026 | [1] -0.053 | defactinib 0.235 | rucaparib 0.257 | [2] -0.022 | encorafenib 0.023 | [3] 0.032 | [4] -0.226 | filanesib 0.193 | zotarolimus -0.054 | idasanutlin 0.217 | alisertib -0.101 | [5] -0.011 | gefitinib -0.026 | [6] -0.009 | lapatinib -0.006 | pictilisib -0.018

SSR3 isoform 2 (UniProt Q9UNL2)
inactive: saracatinib 0.153 | sotrastaurin 0.083 | alvocidib -0.108 | Tubastatin A -0.04 | [1] 0.006 | defactinib -0.006 | rucaparib -0.049 | [2] -0.052 | encorafenib 0.001 | [3] 0.086 | [4] -0.236 | filanesib -0.107 | zotarolimus 0.087 | idasanutlin 0.066 | alisertib -0.015 | [5] -0.013 | gefitinib 0.003 | [6] 0.08 | lapatinib 0.006 | pictilisib -0.096

SNX2 (UniProt O60749)
inactive: saracatinib 0.006 | sotrastaurin 0.002 | alvocidib -0.089 | Tubastatin A 0.004 | [1] -0.114 | defactinib -0.068 | rucaparib -0.004 | [2] 0.024 | encorafenib 0 | [3] -0.029 | [4] 0.011 | filanesib -0.156 | zotarolimus 0.037 | idasanutlin 0 | alisertib 0.013 | [5] -0.101 | gefitinib -0.105 | [6] 0.029 | lapatinib 0.001 | pictilisib -0.104

SSRP1 (UniProt Q08945)
Chain of UniProt Q08945 (Q08945 whole entry, looked up): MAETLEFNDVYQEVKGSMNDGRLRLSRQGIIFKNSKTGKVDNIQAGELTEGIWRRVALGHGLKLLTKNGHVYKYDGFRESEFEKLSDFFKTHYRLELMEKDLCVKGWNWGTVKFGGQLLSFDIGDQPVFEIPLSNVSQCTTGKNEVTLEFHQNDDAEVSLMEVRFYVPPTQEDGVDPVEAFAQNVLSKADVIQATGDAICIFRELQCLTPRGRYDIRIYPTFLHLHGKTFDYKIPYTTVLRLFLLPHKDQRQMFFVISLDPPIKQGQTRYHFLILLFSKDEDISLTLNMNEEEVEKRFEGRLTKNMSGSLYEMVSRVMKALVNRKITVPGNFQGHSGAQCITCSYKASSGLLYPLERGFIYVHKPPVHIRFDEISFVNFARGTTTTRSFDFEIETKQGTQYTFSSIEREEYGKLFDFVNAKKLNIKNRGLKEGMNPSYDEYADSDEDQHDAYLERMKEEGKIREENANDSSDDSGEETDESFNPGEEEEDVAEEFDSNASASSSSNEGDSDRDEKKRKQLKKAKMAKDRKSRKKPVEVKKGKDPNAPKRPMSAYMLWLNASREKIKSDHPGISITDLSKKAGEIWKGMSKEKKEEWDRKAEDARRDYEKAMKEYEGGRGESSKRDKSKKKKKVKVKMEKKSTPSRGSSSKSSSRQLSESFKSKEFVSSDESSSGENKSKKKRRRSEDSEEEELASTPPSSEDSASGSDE
active: defactinib -0.23
inactive: saracatinib 0.01 | sotrastaurin -0.049 | alvocidib -0.157 | Tubastatin A 0.099 | [1] -0.052 | rucaparib -0.038 | [2] -0.045 | encorafenib 0.048 | [3] -0.05 | [4] 0.118 | filanesib 0.023 | zotarolimus 0.036 | idasanutlin -0.005 | alisertib -0.037 | [5] -0.05 | gefitinib 0.028 | [6] -0.014 | lapatinib 0.008 | pictilisib -0.026

TFRC (UniProt P02786)
inactive: saracatinib 0.008 | sotrastaurin 0.005 | alvocidib 0.01 | Tubastatin A -0.028 | [1] 0.029 | defactinib -0.03 | rucaparib -0.003 | [2] -0.056 | encorafenib 0.019 | [3] -0.004 | [4] 0.009 | filanesib -0.013 | zotarolimus -0.041 | idasanutlin -0.027 | alisertib -0.05 | [5] 0.017 | gefitinib 0.004 | [6] 0.063 | lapatinib -0.03 | pictilisib 0.048

STK38 (UniProt Q15208)
inactive: saracatinib -0.02 | sotrastaurin -0.055 | alvocidib -0.12 | Tubastatin A -0.016 | [1] -0.073 | defactinib -0.127 | rucaparib 0.058 | [2] 0.005 | encorafenib 0.104 | [3] -0.064 | [4] 0.029 | filanesib -0.024 | zotarolimus 0.036 | idasanutlin -0.009 | alisertib 0.007 | [5] -0.006 | gefitinib -0.038 | [6] -0.01 | lapatinib -0.001 | pictilisib 0.146

SYF2 (UniProt O95926)
active: alvocidib 0.383
inactive: saracatinib -0.028 | sotrastaurin -0.041 | Tubastatin A -0.016 | [1] -0.086 | defactinib 0.286 | rucaparib 0.029 | [2] -0.14 | encorafenib -0.062 | [3] 0.038 | [4] -0.236 | filanesib 0.069 | zotarolimus -0.174 | idasanutlin 0.058 | alisertib -0.07 | [5] 0.191 | gefitinib -0.109 | [6] 0.02 | lapatinib -0.025 | pictilisib -0.092

SYNE2 isoform 2 (UniProt Q8WXH0)
inactive: saracatinib -0.121 | sotrastaurin -0.005 | alvocidib 0.156 | Tubastatin A 0.071 | [1] -0.109 | defactinib 0.029 | rucaparib -0.045 | [2] 0.049 | encorafenib -0.107 | [3] -0.006 | [4] 0.112 | filanesib 0.048 | zotarolimus -0.057 | idasanutlin -0.185 | alisertib -0.054 | [5] 0.34 | gefitinib 0.078 | [6] -0.004 | lapatinib -0.133 | pictilisib 0.205

SLC4A2 (UniProt P04920)
inactive: saracatinib 0.003 | sotrastaurin -0.029 | alvocidib -0.174 | Tubastatin A 0.066 | [1] -0.006 | defactinib 0.028 | rucaparib 0.064 | [2] 0.008 | encorafenib 0.085 | [3] -0.067 | [4] -0.088 | filanesib -0.041 | zotarolimus 0 | idasanutlin -0.002 | alisertib -0.016 | [5] 0.051 | gefitinib -0.081 | [6] -0.003 | lapatinib -0.023 | pictilisib 0.128

SLC25A4 (UniProt P12235)
inactive: saracatinib -0.022 | sotrastaurin 0.029 | alvocidib 0.068 | Tubastatin A -0.138 | [1] 0.044 | defactinib 0.012 | rucaparib -0.061 | [2] -0.026 | encorafenib -0.001 | [3] 0.019 | [4] -0.012 | filanesib -0.024 | zotarolimus -0.018 | idasanutlin 0.003 | alisertib 0.014 | [5] 0.039 | gefitinib 0.006 | [6] -0.012 | lapatinib -0.026 | pictilisib 0.115

STK4 (UniProt Q13043)
inactive: saracatinib 0.006 | sotrastaurin 0.029 | alvocidib -0.01 | Tubastatin A 0.039 | [1] 0.01 | defactinib -0.002 | rucaparib -0.008 | [2] 0.012 | encorafenib 0.077 | [3] -0.003 | [4] -0.031 | filanesib -0.034 | zotarolimus -0.025 | idasanutlin 0.01 | alisertib -0.047 | [5] 0.099 | gefitinib -0.007 | [6] 0.015 | lapatinib -0.036 | pictilisib 0.02

SMCHD1 (UniProt A6NHR9)
inactive: saracatinib -0.238 | sotrastaurin -0.084 | alvocidib -0.492 | Tubastatin A 0.002 | [1] -0.028 | defactinib -0.45 | rucaparib 0.183 | [2] 0.075 | encorafenib 0.188 | [3] -0.088 | [4] 0.043 | filanesib 0.008 | zotarolimus 0.123 | idasanutlin 0.062 | alisertib -0.005 | [5] -0.179 | gefitinib -0.078 | [6] -0.096 | lapatinib 0.002 | pictilisib 0.035

From the supplement of paper PMC10849652
